Experimental data taken from article PMC4336329 (PLoS ONE, 2015).
The campaign covered roughly 310,000 compounds. About 14,000 (4.5%) showed an effect of 50% or more. The effect is printed as a negative number. Only a selection was taken, and strong results are over-represented in it overall.

molecular target: human ether-à-go-go-related gene (hERG) potassium channel (human, UniProt Q12809); assay: primary screen, population patch clamp on CHO cells stably expressing hERG; higher = less effect of the substance
Sequence (Q12809 whole entry, looked up): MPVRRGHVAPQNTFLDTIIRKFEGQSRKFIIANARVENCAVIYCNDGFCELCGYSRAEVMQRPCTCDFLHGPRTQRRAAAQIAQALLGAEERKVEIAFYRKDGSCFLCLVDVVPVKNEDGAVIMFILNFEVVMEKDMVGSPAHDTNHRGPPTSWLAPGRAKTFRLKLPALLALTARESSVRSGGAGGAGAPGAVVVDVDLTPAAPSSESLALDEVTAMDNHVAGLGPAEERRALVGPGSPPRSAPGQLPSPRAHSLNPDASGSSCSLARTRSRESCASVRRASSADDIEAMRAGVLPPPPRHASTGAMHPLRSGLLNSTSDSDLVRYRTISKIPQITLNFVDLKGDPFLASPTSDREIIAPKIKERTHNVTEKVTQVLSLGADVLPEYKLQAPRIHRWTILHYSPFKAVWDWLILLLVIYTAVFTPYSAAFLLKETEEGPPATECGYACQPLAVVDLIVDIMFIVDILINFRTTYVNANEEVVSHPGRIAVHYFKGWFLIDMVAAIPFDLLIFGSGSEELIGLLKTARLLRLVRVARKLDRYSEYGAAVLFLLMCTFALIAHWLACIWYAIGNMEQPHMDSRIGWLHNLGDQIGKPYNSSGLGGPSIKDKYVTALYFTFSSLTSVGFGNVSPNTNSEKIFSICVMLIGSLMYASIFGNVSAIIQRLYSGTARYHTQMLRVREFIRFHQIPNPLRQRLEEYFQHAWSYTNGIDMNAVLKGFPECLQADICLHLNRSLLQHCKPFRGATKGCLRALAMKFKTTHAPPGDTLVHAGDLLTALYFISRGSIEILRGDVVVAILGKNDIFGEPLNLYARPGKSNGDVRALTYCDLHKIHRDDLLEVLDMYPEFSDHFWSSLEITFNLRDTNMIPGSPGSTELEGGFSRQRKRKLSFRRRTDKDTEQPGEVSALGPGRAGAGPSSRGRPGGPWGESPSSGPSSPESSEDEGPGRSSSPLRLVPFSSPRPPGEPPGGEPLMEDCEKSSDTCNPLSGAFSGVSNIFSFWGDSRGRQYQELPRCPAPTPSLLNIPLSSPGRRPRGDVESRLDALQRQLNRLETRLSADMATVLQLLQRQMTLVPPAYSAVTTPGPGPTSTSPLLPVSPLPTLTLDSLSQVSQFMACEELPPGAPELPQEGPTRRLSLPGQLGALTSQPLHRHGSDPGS
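Also: peak tail current of the secondary pulse compared with the same well before compound.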

SMILES	hERG current change (%, negative = inhibition) at 10uM
Cc1cc(OCC(O)CN2C(C)CCCC2C)ccc1C(C)C (centres unmarked)	-32.4%
Cc1ccc(C)c(NC(=O)C(c2ccccc2)N2CCOCC2)c1 (centres unmarked)	-10.6%
CCC(=O)c1ccc(N2CCN(C(=O)c3ccc(F)cc3)CC2)c(F)c1	-60%
CS(=O)(=O)O.Cc1ccc(N(CC2=NCCN2)c2cccc(O)c2)cc1	-51.2%
CC(C)[C@H](NC(=O)c1cc2cc(Cl)ccc2n1C)C(=O)N[C@@H](C(=O)O)c1ccccc1	15.9%
O=c1c(Br)c(N2CCCCC2)cnn1-c1ccccc1	-16.5%
CC1CCN(CCCCOc2ccccc2F)CC1.O=C(O)C(=O)O	-13.3%
Cc1ccc(Cl)c(OCC(=O)Nc2cc(S(=O)(=O)N3CCOCC3)ccc2N2CCCC2)c1	-15.4%
Cc1c(C(=O)OCC(=O)N(C)Cc2ccccc2)oc2ccccc12	-29.4%
COc1ccc(C(=O)c2c3ccc([N+](=O)[O-])cc3[n+]([O-])n2CCC[NH3+])cc1.[Cl-]	-47.4%
Cc1ccc(NC(=O)CN(C)C(=O)c2ccc(Sc3nncn3C)c([N+](=O)[O-])c2)cc1	-40.3%
COc1cccc(N2CCN(C(=O)c3oc4ccccc4c3NC(=O)Cc3ccc(OC)c(OC)c3)CC2)c1	-14.1%
Cc1cc(OC(=O)c2cccc(Cl)c2)c([N+](=O)[O-])c(=O)[nH]1	19.9%
C[NH+](C)CC(C)(C)CNS(=O)(=O)c1ccc(Cl)c(Cl)c1.[Cl-]	4.29%
CN1C2CCC1CC(NC(=O)c1ccc(Cl)cc1)C2 (centres unmarked)	7.55%
Cn1c(=O)cc(SCC(=O)NCCCN2CCOCC2)c2ccccc21	-2.51%
CN1C(=O)C(CC(=O)O)S/C1=N\N=C\c1ccc(O)cc1O (centres unmarked)	6.03%
O=C(C1CCCN(S(=O)(=O)c2ccc(F)cc2)C1)N1CCCCC1 (centres unmarked)	6.09%
COc1ccc(CNC(=O)CSc2ccc(Br)cc2)cc1OC	-63.1%
CCOc1ccc(NC(=S)NC(C)C(c2ccccc2)N2CCN(C)CC2)cc1 (centres unmarked)	-58.5%
CC(C)c1ccc(O)c(NC(=S)NC(=O)c2cccnc2)c1	11%
O=C(CSc1cccc2cccnc12)N1CCCC1	12%
Cc1ccc(-n2nc3c(c2NC(=O)c2ccco2)CS(=O)C3)cc1 (centres unmarked)	-8.69%

SMILES	hERG current change (%, negative = inhibition) at 10uM
CCN(CC(=O)NCCc1ccc(F)cc1)Cc1nc2ccccc2c(=O)[nH]1	-50.7%
CCOc1ccc(N(CC(=O)NC(C(C)C)C(C)C)S(=O)(=O)c2ccc(OC)c(OC)c2)cc1	38%
O=C(/C=C/c1ccco1)Nc1ccc(Oc2ccccc2)cc1	-5.74%
CCC(C)CCN1C(Nc2ccccc2)=NC[C@@H]1Cc1ccccc1 (some centres unmarked)	-59.6%
COc1ccc(OC)c(C2=NOC(C(=O)NCc3cccs3)C2)c1 (centres unmarked)	-13.5%
CCOc1ccc(/C=N/NC(=S)NC2CC3CC2C2C=CCC32)cc1 (centres unmarked)	6.33%
Cc1cc(C(=O)NC2CC(C)(C)Cc3c2cnn3-c2cccc(F)c2)nn1C (centres unmarked)	-2.79%
C/C(=N/NC(=O)c1ccc(Br)o1)c1cccc(NC(=O)c2ccc(C)o2)c1	-67.6%
CCOC(=O)c1c2n(c3c(NCc4ccccc4)ncnc13)CCCC2	-76.3%
CCOc1cc2[nH]c(=S)n(C3CCN(Cc4ccccc4)CC3)c(=O)c2cc1OCC	17.6%
O=C(/C=C/c1cccc([N+](=O)[O-])c1)N1CCN(c2ccccc2F)CC1	-38.9%
COCCCNc1nc2nonc2nc1N1CCN(C2CCCC2)CC1	-20.2%
COc1ccc2c(c1)[nH]c1c(=O)n(CCCn3ccnc3)cnc12	-35.1%
CC1CCCN(C(=O)CCc2ccccc2)C1 (centres unmarked)	-5.7%
Cl.OCCCCNCc1cc(Br)ccc1OCc1ccccc1F	-24.7%
O=C(OC1CCCCC1=O)c1ccc(S(=O)(=O)Nc2ccccc2)cc1 (centres unmarked)	0.644%
Cc1nn(Cc2ccccc2)c(C)c1NC(=O)CCC(=O)O	2.81%
COc1ccccc1C(=O)COC(=O)CCNS(=O)(=O)c1ccc(C)c(C)c1	-21.9%
CC(C)OCCCNC(=O)c1ccc(Br)cc1	-8.3%
O=C(Nc1cc(S(=O)(=O)N2CCOCC2)ccc1N1CCCCC1)c1ccc(Cl)cc1	-1.07%
O=C(COC(=O)CC1SC(N2CCCC2)=NC1=O)Nc1c(F)c(F)c(F)c(F)c1F (centres unmarked)	-12.6%
COc1ccc(NC(=O)CN(C)C(=O)c2ccccc2SCC(=O)N2CCCC2)cc1	10.5%
O=C(CCN1C(=O)NC2(CCCC2)C1=O)Nc1cccc(S(=O)(=O)N2CCOCC2)c1	10.7%

SMILES	hERG current change (%, negative = inhibition) at 10uM
COc1ccc(S(=O)(=O)n2cnc3ccccc32)cc1OC	12.4%
CCN(Cc1cc2ccccc2[nH]c1=O)C(=O)C1CCCCC1	-13.3%
CCN(CC(=O)NCc1ccc(Cl)cc1)C(=O)c1ccc(S(=O)(=O)NCc2ccco2)cc1	-54.9%
CCOc1ccc(NC(=O)Cn2c(=O)n(CCCC(=O)NC3CCN(Cc4ccccc4)CC3)c(=O)c3ccccc32)cc1	-38%
CCOC(=O)c1sc(N(Cc2ccccc2)C(=O)CSc2nnc(C3CC3)n2N)nc1C	-26.7%
COc1ccccc1C(=O)Nc1ccnn1C1CCN(Cc2ccn[nH]2)CC1	-36.1%
O=C(NCc1ccc2c(c1)CCO2)Nc1cccc(C(F)(F)F)c1	12.6%
CCN(CC)S(=O)(=O)c1cccc(-c2nnc(SCc3ncc(-c4ccccc4)o3)n2C)c1	-68.2%
O=S(=O)(c1ccc(Cl)cc1)N1CCC(n2cnc3cc(C(F)(F)F)ccc32)CC1	-78.4%
COc1ccc2c(c1)c(C(=O)N/N=C/c1cccc(Br)c1)c(C)n2C	-15.9%
O=c1n(Cc2ccc(Cl)cc2)c2sc3c(c2c2ncnn12)CCCC3	-39.1%
CN(C)CCCN(C(=O)c1ccco1)c1nc2ccc(Cl)cc2s1.Cl	-73.4%
C=CCN1C(=O)C(CC(=O)NCC)SC1=Nc1cc(Cl)ccc1Cl (centres unmarked)	-2.76%
Cc1ccc(S(=O)(=O)NCCSc2ccccc2)cc1[N+](=O)[O-]	-0.246%
O=C(CN1CCOCC1)Nc1ccc(Cl)cn1	20.6%
CCOC(=O)C1(Cc2ccccc2)CCCN(Cc2ccc(OCC)c(CO)c2)C1 (centres unmarked)	-52.3%
CCOC(=O)C1CCCN(C(=O)C(=O)Nc2ccc3nc4n(c(=O)c3c2)CCCCC4)C1 (centres unmarked)	-1.21%
Cc1cnc(C(=O)Nc2cc(S(=O)(=O)N3CCOCC3)ccc2N2CCN(C)CC2)cn1	-18.6%
Cc1cccc(-c2c3c(=O)n(C)c(=O)n(C)c3cn2-c2ccccc2O)c1	1.06%
CCCC[N+]12CCC(CC1)C(=C(c1ccccc1)c1ccccc1)C2.[Br-]	-72.4%
Cc1nc(Nc2nc(-c3ccccc3)cc(=O)[nH]2)nc2ccccc12	-3.73%
COc1ccc(C(=O)N2CCC(C(=O)NC3CC3)CC2)cc1	4.25%
CCOc1ccc(OCCOc2cccc(C(F)(F)F)c2)cc1	9.77%

SMILES	hERG current change (%, negative = inhibition) at 10uM
CCOC(=O)c1ccc(NC(=O)c2ccc(OC(C)C)c(OC)c2)cc1	-3.47%
CC1=C(C(=O)OC(C)C)C(c2ccncc2)n2ncnc2N1 (centres unmarked)	0.568%
COc1cc(CCCN2C(=S)NC[C@H]2Cc2ccc(O)cc2)cc(OC)c1OC	-16.4%
COc1ccc(C2=NS(=O)(=O)N(C)C(C(=O)NC(C)c3ccccc3)=C2)cc1 (centres unmarked)	-23.8%
Cc1cc(S(=O)(=O)N2CCN=C2c2ccccc2)ccc1F	7.23%
NC(=O)c1cc(S(=O)(=O)N2CCCC2)ccc1OCCOc1ccccc1	2.15%
CCC(C)(C)c1ccc(Oc2cccc(C(=O)O)c2)cc1	11.5%
COc1cc(CC(=O)Oc2ccc3c(c2)OCO3)cc(OC)c1OC	-2.51%
Cc1cc(N2CCCN(C)CC2)nc2cc(Cl)ccc12	-61.7%
Cc1ccc(N=Cc2ccc(O)cc2O)cc1F	20.6%
OCCC1CN(Cc2nc3ccccc3s2)CCN1C1CCCCC1 (centres unmarked)	-60%
COCCNC(=O)/C(C#N)=C/c1cc(C)n(C2CCCCC2)c1C	-0.875%
Fc1ccc(N2CCN(c3cnc4ccccc4n3)CC2)cc1	6.24%
CCOc1ccc(Oc2ccc(S(=O)(=O)N3CCOCC3)cc2NC(=O)C2=COCCO2)cc1	-41.9%
CCCc1cnc(N2CCN(C(=O)c3ccccc3)CC2)nc1	-57.1%
OCc1ccccc1N=c1ssnc1Cl	15.9%
O=C(COC(=O)c1cc(-c2ccccc2)nc2ccccc12)Nc1ccc2c(c1)OCO2	10.7%
OCC1(Cc2ccc(F)cc2)CCCN(CCCC(F)(F)F)C1 (centres unmarked)	-22.3%
Cc1ccc(-n2c(=O)cc(NCc3cccnc3)[nH]c2=O)cc1	-65.5%
O=C(Cc1cccc(F)c1)N1CCCC(CO)(Cc2ccc(F)cc2F)C1 (centres unmarked)	-9.84%
